Shown are actives, neighbours in structure and some others; about 11% of the full set was active somewhere.
HADH2 inh – qHTS Assay for Inhibitors of HADH2 (Hydroxyacyl-Coenzyme A Dehydrogenase, Type II) | 3-hydroxyacyl-CoA dehydrogenase type-2 (Homo sapiens), Q99714 | recombinant HADH2, NADH fluorescence, beta-hydroxybutyryl-CoA | Potency, µM (highest dose often 57.1 µM), hits mostly inhibitors | 73,000 compounds, 3.4% hits | AID 886, 2007; further: nearly all actives have a fitted effect of over 60% in size
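Activity measured as NADH fluorescence gain (360/450 nm), taken as the change between first and last reads of a 4-min kinetic run. Conditions: pH 9.0 Tris buffer, 20 nM E. coli-expressed His-tagged enzyme, 1 mM NAD+, 90 uM beta-hydroxybutyryl-CoA; 15-min compound preincubation.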
HSD17B inh – qHTS Assay for Inhibitors of HSD17B4, hydroxysteroid (17-beta) dehydrogenase 4; recombinant HSD17B10, NADH fluorescence kinetic; Potency, µM (highest dose often 57.1 µM), most hits filed as inhibitors; 75,000 compounds, 7.6% hits; AID 893, 2007;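 further: the protocol describes HADH2 (HSD17B10) and not the HSD17B4 of the title; nearly all actives have a fitted effect of over 70% in size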
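Enzyme plus compound, 15 min room temperature; substrate mix added (NAD+ 1 mM, beta-hydroxybutyryl-CoA 90 uM final); plates read kinetically for NADH fluorescence. HADH2 was His-tagged, E. coli-derived, 20 nM.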
ALOX15 inhib – qHTS Assay for Inhibitors of 15-hLO (15-human lipoxygenase); purified 15hLO-1, xylenol orange hydroperoxide absorbance; Polyunsaturated fatty acid lipoxygenase ALOX15 (Homo sapiens), P16050; AID 887, 2007; Potency, µM (top dose mostly 57.1 µM), hits mostly inhibitors; 74,000 compounds, 1.4% hits; further: nearly all actives have a fitted effect of over 55% in size
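Purified human 15hLO-1 (40 nM final) in 25 mM Hepes pH 7.5, 0.01% Triton X-100 was preincubated with compound 15 min at room temperature, then reacted 6 min with 50 uM arachidonic acid; hydroperoxide detected by Fe-XO, 573/405 nm absorbance ratio.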
ERK AVP inh – qHTS Assay for Inhibitors of the ERK Signaling Pathway using a Homogeneous Screening Assay; HEK293-V1b, vasopressin-stimulated pERK AlphaScreen; Potency, µM (highest dose often 57.5 µM), hits mostly inhibitors; 72,000 compounds, 0.99% hits; further: nearly all actives have a fitted effect of over 55% in size
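Phosphorylated ERK1/2 detected via AlphaScreen bead proximity in lysates of V1b-expressing HEK293 cells given 25 nM vasopressin for 5 min after 30 min compound exposure (37 °C). AC50 from Hill equation; basal DMSO 0%, vasopressin 100%.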
PK Bst – Pyruvate Kinase; purified pyruvate kinase, luminescence ATP production; ribose 5-phosphate activator present at AC10; Potency, µM; 51,000 compounds, 1.2% hits; in the data active means potency below about 11 µM; inconclusive means mostly about 12 µM to 25 µM;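 the screen sought inhibitors and activators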
FLuc inh – qHTS Assay for Inhibitors of Firefly Luciferase; purified firefly luciferase, luminescence, 8 min; Potency, µM (titrated, usually from 57.1 µM), most hits filed as inhibitors; AID 411, 2009; 72,000 compounds, 2.2% hits; Luciferin 4-monooxygenase (Photinus pyralis), P08659; further: nearly all actives have a fitted effect of over 40% in size
Target sequence (P08659 whole entry, looked up): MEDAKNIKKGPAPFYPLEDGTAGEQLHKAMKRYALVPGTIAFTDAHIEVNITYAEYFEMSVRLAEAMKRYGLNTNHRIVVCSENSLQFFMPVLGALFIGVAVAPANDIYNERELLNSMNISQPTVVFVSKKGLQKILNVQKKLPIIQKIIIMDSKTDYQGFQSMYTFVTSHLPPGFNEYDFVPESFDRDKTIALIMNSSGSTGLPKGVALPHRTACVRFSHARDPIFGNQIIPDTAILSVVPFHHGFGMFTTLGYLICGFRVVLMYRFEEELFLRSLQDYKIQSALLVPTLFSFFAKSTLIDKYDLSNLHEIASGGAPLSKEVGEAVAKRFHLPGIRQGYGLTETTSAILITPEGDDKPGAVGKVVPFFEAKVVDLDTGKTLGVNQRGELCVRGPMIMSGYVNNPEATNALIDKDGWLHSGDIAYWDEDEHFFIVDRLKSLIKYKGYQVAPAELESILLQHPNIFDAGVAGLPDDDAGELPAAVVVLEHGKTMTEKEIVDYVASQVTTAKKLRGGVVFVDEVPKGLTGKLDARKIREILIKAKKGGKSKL
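Substrate buffer containing 10 uM ATP (pH 7.2 imidazole, Mg2+, KCl, detergent, BSA) is dispensed, compound pinned in, then luciferase/luciferin detector mix added. After 8 min at ambient temperature, light output is measured.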
Each line names hits and unclear results; the compound was inactive in the other large screens; ! = repeats disagree. Unless noted, the call rests on the fitted dose curve; in most records, active means well fitted curve in the direction sought with a large enough effect; inconclusive means small, poorly fitted or top-dose-only effect, or another doubt; inactive means no such curve, though single readings can be large; an effect the other way counts as inactive or inconclusive.

Oc1c(CN2CCc3ccccc3C2)cc(Cl)c2cccnc12	ERK AVP inh inconclusive (no result: PK Bst)
COC(=O)c1ccc2c(=O)n(CCO)c(=S)[nH]c2c1	none
COc1ccc2c(c1)CCc1cc(C(=O)N3CCN(c4ccc(N5CCOCC5)nn4)CC3)sc1-2	HADH2 inh 32µM, HSD17B inh 32µM, FLuc inh inconclusive (no result: PK Bst)
Cc1ccc(C2C3=C(CC(C)(C)CC3=O)Nc3n[nH]c(C)c32)cc1 (configuration not stated)	HSD17B inh 25µM
CCOC(=O)CNc1c(-c2ccc(O)cc2)nc2ccc(Cl)cn12	ERK AVP inh inconclusive, FLuc inh inconclusive (no result: PK Bst)
O=C(O)c1cccc(COc2ccc(CO)cc2Cl)c1	HADH2 inh inconclusive, PK Bst 0.95, FLuc inh 1µM
CCCCCOC(=O)Cc1c(O)c2ccccc2n(C)c1=O	HSD17B inh 32µM
COc1ccc(-c2coc3cc(O[C@@H]4O[C@@H](CO)[C@@H](O)[C@@H](O)[C@H]4O)cc(O)c3c2=O)cc1	none (no result: HSD17B inh, ALOX15 inhib, ERK AVP inh, PK Bst)
CCOc1ccc(Nc2oc(-c3ccco3)nc2C#N)cc1	HADH2 inh inconclusive, HSD17B inh inconclusive, ALOX15 inhib inconclusive (no result: PK Bst)
Cc1cc(C)n2c(Br)c(CSc3nc4ccccc4o3)nc2n1	HADH2 inh inconclusive, HSD17B inh 31.6µM, ALOX15 inhib inconclusive, ERK AVP inh inconclusive
CN(C)c1ccc(-c2nc(NCc3cccnc3)c3ccccc3n2)cc1	HADH2 inh inconclusive, HSD17B inh 31.6µM, ALOX15 inhib 20µM (no result: PK Bst)
O=C1c2ccccc2NC(c2ccc(Cl)cc2Cl)N1O (configuration not stated)	ALOX15 inhib 16µM
CCOc1ccc(-c2n[nH]c(C)c2Oc2ccc(OC)cc2)c(O)c1	ALOX15 inhib inconclusive, ERK AVP inh 40µM
CCOC(=O)N/C(N)=N/c1nc2ccccc2s1	ERK AVP inh inconclusive, FLuc inh 13µM (no result: PK Bst)
CCCn1c(C)nc2c(NCCN(C(C)C)C(C)C)nc(C)nc21	none (no result: PK Bst, FLuc inh)
COc1ccc(C2=C(N)c3ccccc3C2=O)cc1	FLuc inh 12.6µM (no result: PK Bst)
COc1cc(=O)n(C)c2c(OCC(O)C(C)(C)O)cccc12 (configuration not stated)	ERK AVP inh inconclusive (no result: HADH2 inh, PK Bst, FLuc inh)
Cc1ccc2c(c1)C(N1CCCC1=O)CC(c1ccco1)N2 (configuration not stated)	HSD17B inh inconclusive, PK Bst inconclusive, FLuc inh 10µM
CO[C@@H]1/C=C\CC(=O)N[C@@H](C)C(=O)OC[C@H](NS(=O)(=O)c2ccc(C)cc2)[C@H](C)/C=C\CC(=O)OC[C@H]1C	none (no result: PK Bst)
CCOC(=O)N1CCC2(CC1)CC(=O)c1c(ccc3oc(C(=O)O)c(C)c13)O2	HADH2 inh 16µM, HSD17B inh 32µM (no result: ERK AVP inh, PK Bst, FLuc inh)
O=C(c1cccc(F)c1)N1CCC2(CC1)CCN(C(c1ccccc1)c1ccccc1)CC2	none (no result: PK Bst)
CC(C)(C)c1ccc(OC2C(O)COC2/C=C/C#Cc2ccccc2)cc1 (configuration not stated)	none (no result: PK Bst, FLuc inh)
O=C(O)c1ccncc1.O=C(O)c1ccncc1.[NH2-].[NH2-].[Pt]	none (no result: PK Bst)
CCCn1c(C)nc2c(NCCCN(CC)CC)nc(C)nc21	none (no result: PK Bst, FLuc inh)
CCCCCC[C@@H]([C@H](C)O)n1cnc2c(N)ncnc21	none (no result: PK Bst)
CCOc1ccc(NC(=O)c2ccccc2O)cc1	PK Bst 2.5, FLuc inh 1.3µM
O=c1c(-c2ccc(F)cc2)nc2cnc(N3CCNCC3)nc2n1-c1ccccc1	HSD17B inh 4µM, ERK AVP inh inconclusive (no result: PK Bst)
Cc1cnc(CNc2ncncc2-c2ccccc2CN(C)C)cn1	HADH2 inh 13µM (no result: PK Bst)
COC(=O)C1=C(C)NC(C)=C(C(=O)OC)C1c1cc2ccc(C)cc2[nH]c1=O	HSD17B inh inconclusive
Cc1ccc2nc3ccc(N4CCN(C)CC4)nn3c(=O)c2c1	FLuc inh 7.9µM (no result: PK Bst)
CC1(C)N=C(N)N=C(N)N1c1cccc(CSc2ccccc2)c1	none (no result: PK Bst)
CCCCC(=O)OCCNC(=O)c1cc2ccccc2oc1=O	HSD17B inh 25µM (no result: PK Bst)

Screening results from PubChem.
